Measurements as given in the supplement of paper PMC11732987, “Enantioselective OTUD7B fragment discovery through chemoproteomics screening and high-throughput optimisation” (Communications Chemistry, 2025).

Legend:
Assay in all cases: log2 ratio of Biotin-Ahx-Ub-VS probe labelling (fragment/DMSO); higher = less target engagement (more negative = stronger competition), active = hit call of the paper (q ≤ 0.05, log2 ratio ≤ -1)
Conditions in all cases: compound concentration: 200 uM; treatment time: 3 h
USP42 = biological target: T1, USP42 (UniProt Q9H9J4)
T1 sequence (whole entry): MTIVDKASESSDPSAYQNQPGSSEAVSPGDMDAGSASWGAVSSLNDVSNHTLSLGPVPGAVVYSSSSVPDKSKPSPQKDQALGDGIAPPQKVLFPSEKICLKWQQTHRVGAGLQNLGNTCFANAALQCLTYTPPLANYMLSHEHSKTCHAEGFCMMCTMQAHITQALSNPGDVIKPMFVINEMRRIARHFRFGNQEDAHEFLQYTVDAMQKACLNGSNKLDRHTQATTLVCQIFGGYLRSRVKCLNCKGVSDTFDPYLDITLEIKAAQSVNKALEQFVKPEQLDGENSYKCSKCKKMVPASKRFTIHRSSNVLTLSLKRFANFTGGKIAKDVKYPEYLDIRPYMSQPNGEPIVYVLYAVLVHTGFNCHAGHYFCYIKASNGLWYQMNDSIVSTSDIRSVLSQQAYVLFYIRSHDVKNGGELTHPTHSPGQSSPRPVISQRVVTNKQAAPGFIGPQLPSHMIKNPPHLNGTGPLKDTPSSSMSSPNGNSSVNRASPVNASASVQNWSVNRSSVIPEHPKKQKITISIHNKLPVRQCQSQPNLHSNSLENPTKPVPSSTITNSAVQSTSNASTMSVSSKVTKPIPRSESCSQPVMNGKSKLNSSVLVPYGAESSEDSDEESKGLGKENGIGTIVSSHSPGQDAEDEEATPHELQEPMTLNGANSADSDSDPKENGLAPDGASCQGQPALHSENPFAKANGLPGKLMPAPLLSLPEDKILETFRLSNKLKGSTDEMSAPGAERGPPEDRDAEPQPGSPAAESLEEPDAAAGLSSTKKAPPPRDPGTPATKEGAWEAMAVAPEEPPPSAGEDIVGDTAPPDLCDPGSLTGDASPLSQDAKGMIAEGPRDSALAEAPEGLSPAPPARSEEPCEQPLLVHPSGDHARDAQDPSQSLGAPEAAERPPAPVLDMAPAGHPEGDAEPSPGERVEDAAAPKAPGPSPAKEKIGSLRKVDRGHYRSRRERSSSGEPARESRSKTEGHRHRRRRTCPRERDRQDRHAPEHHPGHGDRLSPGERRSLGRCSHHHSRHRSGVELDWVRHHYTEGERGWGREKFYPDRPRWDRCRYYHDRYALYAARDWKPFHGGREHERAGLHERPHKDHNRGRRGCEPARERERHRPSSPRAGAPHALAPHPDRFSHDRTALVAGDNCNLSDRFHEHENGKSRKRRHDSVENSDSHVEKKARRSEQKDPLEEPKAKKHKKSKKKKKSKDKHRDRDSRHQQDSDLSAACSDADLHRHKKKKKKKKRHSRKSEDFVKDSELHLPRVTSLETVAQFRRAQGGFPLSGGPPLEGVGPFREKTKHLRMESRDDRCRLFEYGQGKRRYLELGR
How it was run: (§1)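 HEK293T lysate (495 µg per sample, in Tris/CHAPS/IGEPAL buffer with protease inhibitors) was exposed in triplicate for 3 h to fragment at 200 µM or to vehicle, then to Biotin-Ahx-Ub-VS at 0.5 µM final for 1 h. Labelled DUBs were enriched on NeutrAvidin, digested with LysC and trypsin, and analysed by diaPASEF LC-MS/MS. Spectronaut label-free quantities were normalised to the global median, and values are average log2 ratios of fragment over vehicle from an unpaired t-test. Only proteins with ≥2 unique peptides were used.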

USP46 = USP46 (UniProt P62068)
How it was run: as §1

USP47 = biological target: T2, USP47 (UniProt Q96K76)
T2 sequence (whole entry): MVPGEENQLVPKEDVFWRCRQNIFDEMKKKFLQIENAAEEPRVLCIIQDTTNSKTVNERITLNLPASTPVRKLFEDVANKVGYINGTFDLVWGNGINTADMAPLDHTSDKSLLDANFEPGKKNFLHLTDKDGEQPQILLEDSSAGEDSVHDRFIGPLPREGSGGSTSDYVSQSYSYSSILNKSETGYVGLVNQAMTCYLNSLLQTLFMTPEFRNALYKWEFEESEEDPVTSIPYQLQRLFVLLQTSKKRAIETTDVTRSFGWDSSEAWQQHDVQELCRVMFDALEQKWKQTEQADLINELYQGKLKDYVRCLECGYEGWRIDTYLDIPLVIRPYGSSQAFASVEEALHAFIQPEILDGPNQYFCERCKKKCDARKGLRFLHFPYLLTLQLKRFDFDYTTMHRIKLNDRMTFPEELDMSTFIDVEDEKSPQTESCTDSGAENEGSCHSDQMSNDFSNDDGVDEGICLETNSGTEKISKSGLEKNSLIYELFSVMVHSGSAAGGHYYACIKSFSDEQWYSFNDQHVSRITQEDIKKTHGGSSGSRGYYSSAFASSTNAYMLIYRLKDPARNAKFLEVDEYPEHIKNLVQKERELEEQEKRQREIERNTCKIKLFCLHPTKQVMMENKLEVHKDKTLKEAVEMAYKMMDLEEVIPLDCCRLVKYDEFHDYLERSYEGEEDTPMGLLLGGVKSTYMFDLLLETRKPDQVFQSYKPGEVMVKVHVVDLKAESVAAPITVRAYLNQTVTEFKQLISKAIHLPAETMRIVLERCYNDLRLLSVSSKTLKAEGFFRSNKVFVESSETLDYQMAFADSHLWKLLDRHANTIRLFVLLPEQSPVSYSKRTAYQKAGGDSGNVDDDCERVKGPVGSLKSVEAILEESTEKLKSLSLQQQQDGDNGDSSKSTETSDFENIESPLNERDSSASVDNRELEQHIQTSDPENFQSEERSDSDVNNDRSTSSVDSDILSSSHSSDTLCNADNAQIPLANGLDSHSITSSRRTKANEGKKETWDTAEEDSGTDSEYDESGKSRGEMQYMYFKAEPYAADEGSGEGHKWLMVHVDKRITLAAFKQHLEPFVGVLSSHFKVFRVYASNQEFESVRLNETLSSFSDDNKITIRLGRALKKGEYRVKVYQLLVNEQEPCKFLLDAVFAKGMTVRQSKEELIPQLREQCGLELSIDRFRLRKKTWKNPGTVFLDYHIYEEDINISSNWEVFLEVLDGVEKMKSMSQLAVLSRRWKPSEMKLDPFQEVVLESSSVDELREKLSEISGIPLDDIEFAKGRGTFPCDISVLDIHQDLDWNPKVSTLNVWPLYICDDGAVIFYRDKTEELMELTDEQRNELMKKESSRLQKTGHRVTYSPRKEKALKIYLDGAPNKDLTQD
How it was run: as §1

USP48 = biological target: T3, USP48 (UniProt Q86UV5)
T3 sequence (whole entry): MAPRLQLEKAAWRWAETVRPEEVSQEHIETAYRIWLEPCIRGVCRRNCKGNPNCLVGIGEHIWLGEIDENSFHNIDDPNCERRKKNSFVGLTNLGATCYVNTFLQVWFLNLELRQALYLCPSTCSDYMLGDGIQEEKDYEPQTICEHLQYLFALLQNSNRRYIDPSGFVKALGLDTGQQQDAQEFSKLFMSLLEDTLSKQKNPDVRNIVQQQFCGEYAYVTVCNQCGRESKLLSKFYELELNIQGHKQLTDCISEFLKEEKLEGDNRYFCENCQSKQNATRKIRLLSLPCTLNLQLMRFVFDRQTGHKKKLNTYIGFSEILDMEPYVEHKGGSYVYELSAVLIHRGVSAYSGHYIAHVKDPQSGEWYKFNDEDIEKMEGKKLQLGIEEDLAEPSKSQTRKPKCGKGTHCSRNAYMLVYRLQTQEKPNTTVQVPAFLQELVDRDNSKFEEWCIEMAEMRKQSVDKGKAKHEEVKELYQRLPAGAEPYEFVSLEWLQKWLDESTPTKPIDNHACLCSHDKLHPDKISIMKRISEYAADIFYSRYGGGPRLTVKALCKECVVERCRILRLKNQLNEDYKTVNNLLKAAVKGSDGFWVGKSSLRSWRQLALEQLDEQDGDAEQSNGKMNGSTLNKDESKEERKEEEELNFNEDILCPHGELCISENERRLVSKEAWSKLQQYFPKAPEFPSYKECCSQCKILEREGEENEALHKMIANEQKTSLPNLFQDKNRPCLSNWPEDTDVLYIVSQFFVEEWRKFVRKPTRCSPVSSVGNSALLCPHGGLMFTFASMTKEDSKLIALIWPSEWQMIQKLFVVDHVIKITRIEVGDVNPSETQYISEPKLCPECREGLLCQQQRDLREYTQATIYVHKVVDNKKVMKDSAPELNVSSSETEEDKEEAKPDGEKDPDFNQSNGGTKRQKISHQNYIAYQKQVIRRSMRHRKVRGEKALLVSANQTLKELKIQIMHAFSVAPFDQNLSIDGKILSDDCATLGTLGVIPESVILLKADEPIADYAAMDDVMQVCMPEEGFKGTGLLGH
How it was run: as §1

USP5 = biological target: T4, USP5 (UniProt P45974)
T4 sequence (whole entry): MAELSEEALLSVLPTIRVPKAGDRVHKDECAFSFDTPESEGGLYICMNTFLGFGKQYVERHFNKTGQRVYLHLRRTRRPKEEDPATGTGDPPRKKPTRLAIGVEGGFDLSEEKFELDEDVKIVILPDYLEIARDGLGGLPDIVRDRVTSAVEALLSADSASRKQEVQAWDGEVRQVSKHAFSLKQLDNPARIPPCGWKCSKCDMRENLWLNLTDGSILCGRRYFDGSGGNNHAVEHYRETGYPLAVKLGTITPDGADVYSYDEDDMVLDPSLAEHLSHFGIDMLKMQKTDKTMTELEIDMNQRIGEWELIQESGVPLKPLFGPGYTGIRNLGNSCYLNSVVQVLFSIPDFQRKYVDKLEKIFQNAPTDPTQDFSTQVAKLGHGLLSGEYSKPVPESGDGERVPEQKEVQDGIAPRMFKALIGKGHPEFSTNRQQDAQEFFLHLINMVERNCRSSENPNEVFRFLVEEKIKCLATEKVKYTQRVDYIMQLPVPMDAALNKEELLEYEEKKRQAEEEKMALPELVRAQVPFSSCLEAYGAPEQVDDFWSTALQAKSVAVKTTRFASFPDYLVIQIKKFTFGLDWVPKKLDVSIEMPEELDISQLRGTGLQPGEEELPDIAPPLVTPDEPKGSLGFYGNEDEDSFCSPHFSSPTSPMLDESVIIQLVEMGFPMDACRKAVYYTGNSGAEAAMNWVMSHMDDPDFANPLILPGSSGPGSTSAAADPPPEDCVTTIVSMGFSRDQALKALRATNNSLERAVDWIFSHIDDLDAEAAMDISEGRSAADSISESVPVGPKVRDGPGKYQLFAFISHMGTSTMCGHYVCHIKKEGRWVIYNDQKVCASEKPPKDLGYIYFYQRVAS
How it was run: as §1

USP54 = USP54 (UniProt Q70EL1)
How it was run: as §1

USP7 = USP7 (UniProt Q93009)
How it was run: as §1

USP8 = biological target: T5, USP8 (UniProt P40818)
T5 sequence (whole entry): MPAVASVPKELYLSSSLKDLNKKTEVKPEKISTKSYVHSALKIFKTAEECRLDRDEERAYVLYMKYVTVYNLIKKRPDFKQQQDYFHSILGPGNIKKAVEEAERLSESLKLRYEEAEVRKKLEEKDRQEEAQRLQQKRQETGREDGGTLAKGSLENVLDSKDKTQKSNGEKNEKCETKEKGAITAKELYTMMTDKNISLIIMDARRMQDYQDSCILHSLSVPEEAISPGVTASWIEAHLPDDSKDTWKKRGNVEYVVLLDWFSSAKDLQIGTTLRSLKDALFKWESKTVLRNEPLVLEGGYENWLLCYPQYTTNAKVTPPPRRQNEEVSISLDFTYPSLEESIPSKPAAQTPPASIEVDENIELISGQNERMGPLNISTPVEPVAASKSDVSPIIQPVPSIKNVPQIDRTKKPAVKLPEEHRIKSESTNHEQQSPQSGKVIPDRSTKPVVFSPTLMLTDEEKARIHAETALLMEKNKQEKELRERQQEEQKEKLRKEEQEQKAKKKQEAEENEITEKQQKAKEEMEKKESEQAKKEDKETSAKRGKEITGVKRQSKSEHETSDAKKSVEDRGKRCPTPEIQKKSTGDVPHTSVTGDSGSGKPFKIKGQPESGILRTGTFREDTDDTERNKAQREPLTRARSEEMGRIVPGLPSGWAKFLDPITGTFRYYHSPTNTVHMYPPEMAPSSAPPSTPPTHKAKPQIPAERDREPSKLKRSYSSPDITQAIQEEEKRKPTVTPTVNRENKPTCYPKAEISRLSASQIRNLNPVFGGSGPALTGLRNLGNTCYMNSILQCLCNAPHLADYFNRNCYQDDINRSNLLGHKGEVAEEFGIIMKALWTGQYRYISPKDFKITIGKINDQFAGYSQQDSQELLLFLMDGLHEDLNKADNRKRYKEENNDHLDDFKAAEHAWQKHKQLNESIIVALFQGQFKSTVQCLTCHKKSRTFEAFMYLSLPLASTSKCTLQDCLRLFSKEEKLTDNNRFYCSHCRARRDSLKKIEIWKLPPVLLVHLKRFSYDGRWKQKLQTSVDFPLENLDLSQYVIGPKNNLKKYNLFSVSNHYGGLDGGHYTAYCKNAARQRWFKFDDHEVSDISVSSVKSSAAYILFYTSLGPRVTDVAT
How it was run: as §1

USP9X = USP9X (UniProt Q93008)
How it was run: as §1

UniProt O00487 = biological target: UniProt O00487
How it was run: as §1

Measured: log2 ratio of Biotin-Ahx-Ub-VS probe labelling

Chain of USP9X (Q93008 whole entry): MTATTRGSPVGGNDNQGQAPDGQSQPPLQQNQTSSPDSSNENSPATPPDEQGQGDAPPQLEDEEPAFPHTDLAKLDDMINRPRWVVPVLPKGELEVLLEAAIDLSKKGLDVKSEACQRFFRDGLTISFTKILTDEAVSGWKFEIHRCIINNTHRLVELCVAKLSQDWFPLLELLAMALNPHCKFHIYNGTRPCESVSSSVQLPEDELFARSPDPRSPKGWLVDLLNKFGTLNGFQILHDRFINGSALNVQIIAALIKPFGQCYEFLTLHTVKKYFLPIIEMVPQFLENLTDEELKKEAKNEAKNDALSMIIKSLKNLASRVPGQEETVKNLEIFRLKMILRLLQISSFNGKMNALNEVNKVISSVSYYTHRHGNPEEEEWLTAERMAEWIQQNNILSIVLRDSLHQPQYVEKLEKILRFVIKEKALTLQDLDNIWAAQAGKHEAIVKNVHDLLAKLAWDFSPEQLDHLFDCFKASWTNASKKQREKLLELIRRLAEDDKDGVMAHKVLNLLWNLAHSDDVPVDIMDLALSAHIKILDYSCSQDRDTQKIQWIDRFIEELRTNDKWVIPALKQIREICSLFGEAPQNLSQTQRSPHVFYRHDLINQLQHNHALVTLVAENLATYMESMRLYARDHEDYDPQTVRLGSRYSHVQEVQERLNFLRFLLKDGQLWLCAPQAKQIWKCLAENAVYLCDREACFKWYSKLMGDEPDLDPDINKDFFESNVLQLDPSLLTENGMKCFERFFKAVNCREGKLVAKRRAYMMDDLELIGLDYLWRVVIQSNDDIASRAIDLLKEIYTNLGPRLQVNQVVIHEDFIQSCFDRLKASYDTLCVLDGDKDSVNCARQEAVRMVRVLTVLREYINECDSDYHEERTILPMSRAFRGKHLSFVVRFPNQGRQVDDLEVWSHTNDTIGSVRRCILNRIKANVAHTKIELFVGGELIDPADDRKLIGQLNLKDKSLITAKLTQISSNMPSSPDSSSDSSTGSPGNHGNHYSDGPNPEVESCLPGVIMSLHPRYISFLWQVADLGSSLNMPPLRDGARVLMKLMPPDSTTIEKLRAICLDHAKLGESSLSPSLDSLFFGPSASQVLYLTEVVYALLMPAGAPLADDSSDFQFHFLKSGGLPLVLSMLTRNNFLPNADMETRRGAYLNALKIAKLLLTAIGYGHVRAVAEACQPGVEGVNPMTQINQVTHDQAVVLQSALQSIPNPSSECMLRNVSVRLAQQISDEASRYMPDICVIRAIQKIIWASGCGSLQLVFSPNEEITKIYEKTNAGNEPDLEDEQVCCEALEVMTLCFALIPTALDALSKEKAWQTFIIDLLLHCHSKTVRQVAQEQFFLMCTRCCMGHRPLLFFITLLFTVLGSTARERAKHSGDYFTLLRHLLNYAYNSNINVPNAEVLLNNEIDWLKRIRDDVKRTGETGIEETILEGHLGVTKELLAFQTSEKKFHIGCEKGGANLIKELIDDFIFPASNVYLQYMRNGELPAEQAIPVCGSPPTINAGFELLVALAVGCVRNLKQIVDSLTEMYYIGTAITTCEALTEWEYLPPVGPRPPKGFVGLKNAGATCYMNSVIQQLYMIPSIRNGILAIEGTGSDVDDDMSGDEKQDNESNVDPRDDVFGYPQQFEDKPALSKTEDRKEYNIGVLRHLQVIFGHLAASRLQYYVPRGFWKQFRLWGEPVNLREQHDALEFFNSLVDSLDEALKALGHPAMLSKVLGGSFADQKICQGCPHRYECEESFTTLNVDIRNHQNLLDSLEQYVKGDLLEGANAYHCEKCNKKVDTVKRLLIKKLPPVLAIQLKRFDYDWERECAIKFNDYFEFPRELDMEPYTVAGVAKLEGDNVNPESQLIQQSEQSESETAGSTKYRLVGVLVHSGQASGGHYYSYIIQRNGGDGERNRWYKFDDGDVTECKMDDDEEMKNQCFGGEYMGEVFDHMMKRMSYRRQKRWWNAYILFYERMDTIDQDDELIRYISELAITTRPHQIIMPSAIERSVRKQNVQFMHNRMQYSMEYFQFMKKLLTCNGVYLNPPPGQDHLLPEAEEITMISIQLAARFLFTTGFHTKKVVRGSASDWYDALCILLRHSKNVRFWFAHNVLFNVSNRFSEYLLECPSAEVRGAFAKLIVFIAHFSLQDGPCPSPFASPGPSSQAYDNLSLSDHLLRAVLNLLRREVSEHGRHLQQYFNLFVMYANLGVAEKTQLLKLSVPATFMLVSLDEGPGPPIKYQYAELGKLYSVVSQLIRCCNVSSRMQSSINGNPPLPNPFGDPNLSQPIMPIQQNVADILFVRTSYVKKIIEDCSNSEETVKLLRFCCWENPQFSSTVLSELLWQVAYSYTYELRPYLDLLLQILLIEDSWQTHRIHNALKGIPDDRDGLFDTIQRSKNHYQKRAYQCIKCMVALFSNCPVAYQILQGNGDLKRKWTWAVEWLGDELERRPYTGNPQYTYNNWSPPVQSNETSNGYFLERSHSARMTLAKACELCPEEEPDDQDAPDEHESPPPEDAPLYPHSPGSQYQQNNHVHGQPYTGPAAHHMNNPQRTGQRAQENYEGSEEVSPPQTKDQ
Chain of USP46 (P62068 whole entry): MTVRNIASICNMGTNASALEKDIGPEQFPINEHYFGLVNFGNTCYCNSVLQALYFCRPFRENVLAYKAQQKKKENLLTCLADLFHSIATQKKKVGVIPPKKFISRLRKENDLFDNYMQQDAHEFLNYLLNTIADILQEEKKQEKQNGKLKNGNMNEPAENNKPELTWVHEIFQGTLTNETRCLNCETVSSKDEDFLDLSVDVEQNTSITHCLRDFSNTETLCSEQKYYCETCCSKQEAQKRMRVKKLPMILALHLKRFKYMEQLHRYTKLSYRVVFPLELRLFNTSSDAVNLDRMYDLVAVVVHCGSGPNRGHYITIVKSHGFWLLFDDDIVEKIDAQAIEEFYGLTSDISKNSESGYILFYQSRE
Chain of USP7 (Q93009 whole entry, looked up): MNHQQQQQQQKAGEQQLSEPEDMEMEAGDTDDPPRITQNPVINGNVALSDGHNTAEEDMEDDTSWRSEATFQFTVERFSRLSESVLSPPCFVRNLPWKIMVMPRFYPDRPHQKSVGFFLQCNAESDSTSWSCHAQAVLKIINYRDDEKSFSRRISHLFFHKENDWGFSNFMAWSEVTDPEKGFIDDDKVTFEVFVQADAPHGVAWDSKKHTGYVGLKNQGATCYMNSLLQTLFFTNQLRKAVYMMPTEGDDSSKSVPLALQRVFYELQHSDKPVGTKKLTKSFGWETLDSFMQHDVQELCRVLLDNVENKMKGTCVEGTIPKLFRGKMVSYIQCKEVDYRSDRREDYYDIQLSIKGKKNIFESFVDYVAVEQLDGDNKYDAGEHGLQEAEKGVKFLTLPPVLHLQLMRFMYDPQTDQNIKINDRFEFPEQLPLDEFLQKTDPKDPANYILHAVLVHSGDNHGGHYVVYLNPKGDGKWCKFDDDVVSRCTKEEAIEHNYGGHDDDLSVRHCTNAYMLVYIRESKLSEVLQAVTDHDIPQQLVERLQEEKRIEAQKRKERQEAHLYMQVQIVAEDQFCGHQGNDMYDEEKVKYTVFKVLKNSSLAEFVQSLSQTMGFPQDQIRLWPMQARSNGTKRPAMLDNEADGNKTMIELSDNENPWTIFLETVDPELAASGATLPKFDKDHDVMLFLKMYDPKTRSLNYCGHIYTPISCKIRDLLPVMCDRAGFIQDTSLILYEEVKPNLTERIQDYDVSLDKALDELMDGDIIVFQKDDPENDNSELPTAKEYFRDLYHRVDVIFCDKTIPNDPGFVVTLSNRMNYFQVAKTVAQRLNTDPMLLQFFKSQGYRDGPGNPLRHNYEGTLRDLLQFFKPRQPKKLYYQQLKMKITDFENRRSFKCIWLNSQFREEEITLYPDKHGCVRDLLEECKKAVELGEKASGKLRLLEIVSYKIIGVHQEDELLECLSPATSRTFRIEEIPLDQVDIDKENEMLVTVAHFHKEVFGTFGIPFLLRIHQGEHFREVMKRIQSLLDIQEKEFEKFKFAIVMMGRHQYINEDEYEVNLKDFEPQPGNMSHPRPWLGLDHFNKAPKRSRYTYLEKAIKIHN
Chain of UniProt O00487 (O00487 whole entry): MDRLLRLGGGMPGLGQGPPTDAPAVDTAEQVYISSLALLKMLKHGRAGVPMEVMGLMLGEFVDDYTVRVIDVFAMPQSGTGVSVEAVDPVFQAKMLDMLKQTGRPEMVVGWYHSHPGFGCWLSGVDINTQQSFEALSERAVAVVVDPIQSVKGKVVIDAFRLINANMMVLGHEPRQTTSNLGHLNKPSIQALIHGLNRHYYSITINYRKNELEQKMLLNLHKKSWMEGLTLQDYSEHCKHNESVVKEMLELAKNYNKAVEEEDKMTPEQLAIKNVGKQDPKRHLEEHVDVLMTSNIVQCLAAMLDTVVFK

COc1ccc(CN(C)C(=O)CCl)cc1
inactive: USP42 0.294 | USP46 -0.0887 | USP47 -0.0389 | USP48 -0.604 | USP5 0.404 | USP54 0.256 | USP7 -0.907 | USP8 -0.448 | USP9X -0.178 | UniProt O00487 -0.0169
